PLK1 PBD block: qHTS for Inhibitors of PLK1-PDB (polo-like kinase 1 - polo-box domain): Primary Screen | Plk1 PBD binding of FITC phosphopeptide, fluorescence polarization | Potency, µM, for the others: max response, negative = inhibition, most hits filed as inhibitors | actives 2.8% (n = 360,000); also: potency is read from the fitted curve at half-maximal effect; series mostly up to about 57 µM; % is scaled to controls: 0 for no effect and ±100 for the full control effect; nearly all actives have a fitted effect of over 65% in size
TrxR1 inh: qHTS Assay for Inhibitors of Mammalian Selenoprotein Thioredoxin Reductase 1 (TrxR1): qHTS; Thioredoxin reductase 1, cytoplasmic (Rattus norvegicus), O89049; recombinant rTrxR1, NADPH fluorescence consumption, selenite substrate; Potency, µM (highest dose often 114 µM), for inactives: at the top dose activity change, negative = inhibition, hits mostly inhibitors; actives 1% (n = 390,000); AID 588453, 2011; also: potency is read from the fitted curve at half-maximal effect; % is scaled to controls: 0 for no effect and ±100 for the full control effect; nearly all actives have a fitted effect of over 65% in size
Target sequence (O89049 whole entry, looked up): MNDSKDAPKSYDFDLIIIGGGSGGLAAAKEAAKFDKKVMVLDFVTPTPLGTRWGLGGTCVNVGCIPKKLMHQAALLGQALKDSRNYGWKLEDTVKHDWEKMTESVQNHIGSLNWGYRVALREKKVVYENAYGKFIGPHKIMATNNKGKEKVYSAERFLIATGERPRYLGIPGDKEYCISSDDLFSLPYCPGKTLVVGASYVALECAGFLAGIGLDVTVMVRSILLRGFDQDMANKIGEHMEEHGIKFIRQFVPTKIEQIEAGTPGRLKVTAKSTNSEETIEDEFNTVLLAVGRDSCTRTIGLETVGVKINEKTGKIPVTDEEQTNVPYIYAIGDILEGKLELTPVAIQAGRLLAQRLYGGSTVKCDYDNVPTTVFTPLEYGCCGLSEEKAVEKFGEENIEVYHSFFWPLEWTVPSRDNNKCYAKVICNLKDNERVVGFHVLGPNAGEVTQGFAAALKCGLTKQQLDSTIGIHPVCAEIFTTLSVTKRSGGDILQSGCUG
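Rat TrxR1 (90 nM in the dispensed reagent) was pre-reduced with 400 uM NADPH for 5 min at room temperature, then incubated with compound for 15 min. After 400 uM selenite was added, NADPH fluorescence (Ex 340/Em 450 nm) was followed for 8 min.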
Sfp PPTase inh: qHTS Assay for Inhibitors of Bacillus subtilis Sfp phosphopantetheinyl transferase (PPTase). Potency, µM, for the others: largest response in the series, negative = inhibition, most hits filed as inhibitors. actives 3.5% (n = 310,000). 4'-phosphopantetheinyl transferase ffp (Bacillus subtilis), Q9F4F7. Biochemical Sfp PPTase activity, qHTS;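 also: the enzyme is Sfp with the accession as filed and its product quenches rhodamine fluorescence; potency is read from the fitted curve at half-maximal effect; 0% = enzyme reaction without inhibitor and -100% = no enzyme wells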
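After 15 min at room temperature with compound, 15 nM Sfp received 5 uM rhodamine-CoA plus 12.5 uM BHQ-2-ybbR (50 mM Hepes pH 7.6, 10 mM MgCl2). Rate came from the fluorescence difference over 30 min, ex 525/em 598 nm.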
mIDH1 inhibitor: qHTS for Inhibitors of mutant isocitrate dehydrogenase 1 (IDH1): qHTS | IDH1-R132H enzyme, NADPH consumption, diaphorase/resazurin fluorescence | Potency, µM (top dose mostly 76.6 µM), inactives show at the top dose activity change, negative = inhibition, hits mostly inhibitors | actives 0.093% (n = 390,000) | AID 602179, 2012; also: potency is read from the fitted curve at half-maximal effect; % is scaled to controls: 0 for no effect and ±100 for the full control effect; nearly all actives have a fitted effect of over 65% in size
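IDH1-R132H (0.5 ug/mL) preincubated 30 min with compound, then NADPH (0.016 mM) and alpha-KG (2 mM) added; 80 min at RT, pH 7.5. Remaining NADPH coupled via diaphorase/resazurin to fluorescence (540/590 nm); concentration-response curves normalized to no-enzyme control.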
VDR inh: Inhibitors of the vitamin D receptor (VDR): qHTS. Potency, µM, for inactives: max response, negative = inhibition, most hits filed as inhibitors. VDR-SRC2-3 peptide fluorescence polarization, 2 h. actives 0.93% (n = 400,000); also: potency is read from the fitted curve at half-maximal effect; % is scaled to controls: 0 for no effect and ±100 for the full control effect
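Measured by FP: displacement of SRC2-3 coactivator peptide from VDR by library compounds, following a two-hour ambient incubation.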
TrxR1 substrate: qHTS Assay for Substrates of Mammalian Selenoprotein Thioredoxin Reductase 1 (TrxR1): qHTS | Potency, µM (series often up to 114 µM), for the others: top-dose activity change, negative = substrate turnover | purified TrxR1 substrate turnover, NADPH consumption readout | actives 0.01% (n = 390,000) | AID 588456, 2011 | Thioredoxin reductase 1, cytoplasmic (Rattus norvegicus), O89049; also: potency is read from the fitted curve at half-maximal effect; % is scaled to controls: 0 for no effect and ±100 for the full control effect; nearly all actives have a fitted effect of over 50% in size
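Rat TrxR1, dispensed at 90 nM, was prereduced with 400 uM NADPH (final) for 5 min at ~22 deg C, then incubated with compound 15 min before 400 uM selenite. A first-read NADPH fluorescence drop versus no-compound background flagged substrates.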
IDH1 autofl: qHTS for Inhibitors of mutant isocitrate dehydrogenase 1 (IDH1): Cherrypicks Autofluorescence Interference; 750 tested, under 10 active; inhibition of signal, % at 51.2 µM; AID 623980, 2012; Resorufin detection reagent fluorescence interference, cell-free; shares compounds with mIDH1 inhibitor;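 also: 0% = wells with normal resorufin and full inhibition = wells lacking resorufin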
WT IDH1 inh: qHTS for Inhibitors of mutant isocitrate dehydrogenase 1 (IDH1): Cherrypicks in WT IDH1. shares compounds with mIDH1 inhibitor. WT IDH1 enzyme, NADPH diaphorase/resazurin fluorescence. Potency, µM (highest dose often 115 µM), without a hit: at the highest dose activity change, negative = inhibition, most hits filed as inhibitors. actives 9% (n = 750). AID 623995, 2012;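 also: potency is read from the fitted curve at half-maximal effect; 0% = full WT IDH1 enzyme control and full inhibition = no enzyme wells; nearly all actives have a fitted effect of over 55% in size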
mIDH1 confirm: qHTS for Inhibitors of mutant isocitrate dehydrogenase 1 (IDH1): Confirmation of Cherrypicks. shares compounds with mIDH1 inhibitor. IDH1 R132H enzyme, NADPH diaphorase/resazurin fluorescence. Potency, µM (highest dose often 76.6 µM), inactives show at the highest dose activity change, negative = inhibition, hits mostly inhibitors. actives 83% (n = 750). AID 624002, 2012; also: potency is read from the fitted curve at half-maximal effect; nearly all actives have a fitted effect of over 50% in size
Numbers without * were called inactive; ? = inconclusive; . = not tested or not shown; [ ] = another dose, or the depositor's remark. A selection: hits, their analogues and other compounds. The true share with any hit is near 5.2%. Calls follow the shape of the dose curve; as a rule, active = well fitted curve in the direction sought with a large enough effect; inconclusive = small, poorly fitted or top-dose-only effect, or another doubt; inactive = no such curve, though single readings can be large; an effect the other way counts as inactive or inconclusive.

SMILES	PLK1 PBD block	TrxR1 inh	Sfp PPTase inh	mIDH1 inhibitor	VDR inh	TrxR1 substrate	IDH1 autofl	WT IDH1 inh	mIDH1 confirm
COc1ccccc1-c1noc(CSc2nnc(Cc3ccccc3)n2-c2ccc(C)c(C)c2)n1	.	11.3%	.	?	16.7%	2.9%	-4.0	5.2%	?
Cc1ccccc1N(C(=O)Cc1c[nH]c2ccccc12)C(C(=O)NC1CCCCC1)c1ccco1 (stereo not drawn)	-5.2%	-6.1%	-1.1%	?	-1.9%	-12.4%	-0.8	0.4%	12.6µM*
Nc1ncnc2c1cnn2-c1ccccc1	1.8%	11.3%	-11.7%	-4.9%	4.5%	21.0%	.	.	.
COc1cc(NC(=O)CCNS(=O)(=O)c2cc(Br)cnc2N)cc(OC)c1	-15.4%	20.7%	-0.3%	0.2%	12.5%	-2.5%	.	.	.
C=C(/C=C/c1ccc(N(C)C)cc1)c1nc2ccccc2s1	.	-19.2%	.	.	.	-8.7%	.	.	.
CC(=O)N1CCc2cc(S(=O)(=O)NC(Cc3ccccc3)C(=O)O)ccc21 (stereo not drawn)	-0.9%	3.6%	5.8%	-10.8%	7.3%	-3.1%	.	.	.
O=C(NC1CCCC1)C(c1ccncc1)N(C(=O)c1ccco1)c1ccc(F)c(Cl)c1 (stereo not drawn)	0.3%	6.6%[57.1 µM]	2.2%	?	7.9%	7.5%[0.0914 µM]	3.7	1.3%	39.8µM*
c1ccc(-c2nc(-c3ccccn3)nc(-c3ccccn3)n2)nc1	-2.4%	0.6%[57.1 µM]	?	2.7%	1.3%	-1.7%[57.1 µM]	.	.	.
COC(=O)c1ccc(NC2(C#N)C(=O)Nc3ccccc32)cc1 (stereo not drawn)	-16.4%	8.8%	15.3%	?	7.1%	1.0%	-0.8	63.6%	44.7µM*
CC(=O)SC1CC(=O)N(c2ccc(C(C)(C)C)cc2)C1=O (stereo not drawn)	-15.2%	19.3%[57.1 µM]	6.1%	?	-6.6%	11.6%[57.1 µM]	3.4	2.4%	22.4µM*
CCCCC(NC(=O)CCc1c(C)c2cc3c4c(oc3c(C)c2oc1=O)CCCC4)C(=O)O (stereo not drawn)	-16.5%	-5.9%	2.4%	46.5µM*	5.5%	8.0%	-7.6	-6.8%	25.1µM*
CCCCc1nnc(NC(=O)CN2C(=O)c3ccccc3C2=O)s1	-4.9%	11.6%	-8.3%	0.4%	-15.2%	1.6%	.	.	.
COC1=C(Nc2ccc(OC)cc2)C(=O)c2ccccc2C1=O	6.1%	-15.8%	?	-1.6%	?	0.6%	.	.	.
COc1ccc(C2c3c(n(C)c4ccccc34)C(=O)N2CC(=O)Nc2c(C)cc(C)cc2C)cc1 (stereo not drawn)	.	10.7%	.	?	-1.8%	-3.3%	-4.2	-9.9%	?
COc1cccc(Nc2nc3c(S(=O)(=O)c4cc(C)ccc4C)nnn3c3ccsc23)c1	.	13.4%	.	?	-6.0%	20.4%	1.2	-0.1%	?
O=C(NCc1ccco1)C(c1cccs1)N(C(=O)Cc1cccs1)c1ccccc1 (stereo not drawn)	-23.4%	?	-1.1%	?	-7.1%	-2.5%	-11.1	3.9%	?
CN(C)CCCOc1ccc(C(C)(C)c2ccccc2)cc1	-9.5%	13.6%	-27.6%	-1.9%	-9.7%	-0.6%	.	.	.
CCC(C)c1ccc(NC(=S)Nc2ccc(OC)c(OC)c2)cc1 (stereo not drawn)	-8.0%	-21.1%	-1.9%	0.6%	-3.0%	-6.6%	.	.	.
COc1ccc(N(C(=O)c2ccco2)C(C(=O)NC2CCCC2)c2cccs2)cc1 (stereo not drawn)	-4.8%	10.4%[57.1 µM]	2.6%	?	3.6%	4.4%[57.1 µM]	-1.3	-6.9%	?
O=C(NC1CCCCC1)C(c1ccccc1)N(C(=O)Cc1ccsc1)c1ccccc1 (stereo not drawn)	-1.7%	30.8%	-6.1%	?	-9.3%	16.6%	-4.9	-0.9%	0.631µM*
CC(C)=NO[C@@H](C)c1cn([C@@H]2COC[C@@H]2O)nn1	.	.	3.0%	.	.	.	.	.	.
Cc1ccc(NC(=O)CN2C(=O)COc3ccc(S(=O)(=O)N4CCCCCC4)cc32)cc1Cl	.	19.3%	.	?	0.0%	1.9%	-8.3	0.3%	14.1µM*
Cc1cccc(Nc2ncnc(N)c2[N+](=O)[O-])n1	-5.0%	13.9%	28.0%	0.0%	-22.6%	-1.5%	.	.	.
NC(=O)c1c(NC(=O)c2ccccc2F)sc2c1CCC2	-3.6%	.	.	16.3%	.	.	.	.	.
O=C(NC1CCCC1)C(c1ccsc1)N(C(=O)Cc1cccs1)c1ccccc1 (stereo not drawn)	1.8%	24.5%	-1.9%	?	12.2%	-1.9%	-3.7	7.1%	2.82µM*
COc1cccc(CNC(=O)c2cc3c(=O)n(Cc4cccnc4)ccc3nc2C)c1	.	19.6%[57.1 µM]	.	0.0%	10.1%	26.2%[57.1 µM]	.	.	.
CNC(=O)c1c(NC(=O)c2cc(=O)c3ccccc3o2)sc2c1CCC2	.	10.3%[57.1 µM]	.	-3.6%	20.1%	2.5%[57.1 µM]	.	.	.
Cc1[nH]c(=O)[nH]c(=O)c1N1CCOCC1	2.1%	12.4%	19.1%	1.0%	2.3%	5.3%	.	.	.
CCOC(=O)CNC(=O)CNC(=O)Cn1ccc2ccccc2c1=O	-16.8%	-2.7%	-6.7%	5.6%	3.0%	5.9%	.	.	.

High-throughput results as filed in PubChem.
